Measured values from PubChem BioAssay (Tox21).
Inconclusive results are not listed. Activity calls are given as the source filed them. Unless noted, the call rests on the fitted dose curve; in most records, active means well fitted curve in the direction sought with a large enough effect in the repeat runs; inconclusive means weak or mixed curves; inactive means no such curve, though single readings can be large; an effect the other way counts as inactive or inconclusive.

Assays:
[1] = target: Luciferin 4-monooxygenase (Photinus pyralis) (UniProt P08659); test: qHTS assay to identify small molecule inhibitors of firefly luciferase (AID 1224835); further: nearly all actives have a fitted effect of over 25% in size
Chain of Luciferin 4-monooxygenase (Photinus pyralis) (P08659 whole entry, looked up): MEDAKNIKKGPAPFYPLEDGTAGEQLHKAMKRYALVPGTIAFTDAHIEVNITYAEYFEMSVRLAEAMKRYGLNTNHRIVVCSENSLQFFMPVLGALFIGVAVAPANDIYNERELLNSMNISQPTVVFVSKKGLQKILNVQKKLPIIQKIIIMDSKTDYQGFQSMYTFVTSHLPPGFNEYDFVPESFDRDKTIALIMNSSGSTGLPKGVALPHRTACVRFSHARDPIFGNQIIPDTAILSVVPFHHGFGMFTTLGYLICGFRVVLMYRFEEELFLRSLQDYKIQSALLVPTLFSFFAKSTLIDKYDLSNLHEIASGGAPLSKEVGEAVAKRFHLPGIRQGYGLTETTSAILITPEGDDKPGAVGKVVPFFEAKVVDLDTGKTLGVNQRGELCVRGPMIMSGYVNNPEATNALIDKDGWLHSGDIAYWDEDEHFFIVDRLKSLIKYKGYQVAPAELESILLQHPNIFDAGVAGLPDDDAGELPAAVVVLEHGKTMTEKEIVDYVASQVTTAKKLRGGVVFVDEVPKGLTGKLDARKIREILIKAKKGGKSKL
How it was run: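 Inhibition of purified Photinus luciferase is measured by luminescence. Substrate levels (D-luciferin, ATP) sit at their KM values. Each compound is tested in a concentration series.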

[2] = qHTS assay to identify small molecule agonists of the constitutive androstane receptor (CAR) signaling pathway - cell viability counter screen (AID 1224836); further: nearly all actives have a fitted effect of over 45% in size
How it was run: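 Compound titrations (15 concentrations) went onto HepG2-CYP2B6-hCAR cells 4 h after seeding, alongside PK11195 at a final 0.75 uM; a 23 h, 37 C/5% CO2 incubation preceded CellTiter-Fluor viability measurement.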

[3] = qHTS assay to identify small molecule antagonists of the constitutive androstane receptor (CAR) signaling pathway - cell viability counter screen (AID 1224837); further: nearly all actives have a fitted effect of over 45% in size
How it was run: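 To flag cytotoxic false antagonists, HepG2 hCAR/CYP2B6-2.2kb cells were treated 23 hr with 15-concentration compound series and 50 nM CITCO at 37 C/5% CO2; CellTiter-Fluor fluorescence was the measured end point.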

[4] = target: Nuclear receptor subfamily 1 group I member 3 (Homo sapiens) (UniProt Q14994); test: qHTS assay to identify small molecule antagonists of the constitutive androstane receptor (CAR) signaling pathway (AID 1224838);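 further: HepG2 cells stably expressing hCAR with CYP2B6 luciferase reporter stimulated by CITCO; nearly all actives have a fitted effect of over 40% in size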
Chain of Nuclear receptor subfamily 1 group I member 3 (Homo sapiens) (Q14994 whole entry, looked up): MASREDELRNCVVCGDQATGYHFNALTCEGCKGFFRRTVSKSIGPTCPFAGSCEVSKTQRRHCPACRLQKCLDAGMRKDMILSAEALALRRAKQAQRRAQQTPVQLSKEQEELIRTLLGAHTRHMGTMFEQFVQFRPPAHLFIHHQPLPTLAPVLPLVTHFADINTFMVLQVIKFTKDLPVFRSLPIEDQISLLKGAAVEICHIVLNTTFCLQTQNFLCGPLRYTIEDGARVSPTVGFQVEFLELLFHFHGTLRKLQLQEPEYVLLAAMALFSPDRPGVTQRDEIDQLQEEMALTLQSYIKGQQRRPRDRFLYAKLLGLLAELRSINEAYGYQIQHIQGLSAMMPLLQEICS
How it was run: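 Human hepatoma HepG2 cells expressing hCAR and a CYP2B6 promoter (2.2 kb) luciferase construct; compound titration (15 points) with 50 nM CITCO final, 24 h at 37 C/5% CO2; luminescence via ONE-Glo after 30 min at room temperature.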

[5] = target: Nuclear receptor subfamily 1 group I member 3 (Homo sapiens) (UniProt Q14994); test: qHTS assay to identify small molecule agonists of the constitutive androstane receptor (CAR) signaling pathway (AID 1224839);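 further: HepG2 cells stably carrying human CAR and a CYP2B6 luciferase reporter; nearly all actives have a fitted effect of over 15% in size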
How it was run: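 In this screen, CAR-driven CYP2B6 promoter activity is measured by luminescence in HepG2-CYP2B6-hCAR cells after 24 h with test compounds and 0.75 uM PK11195 (final concentration).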

[6] = qHTS assay to identify small molecule antagonists of the estrogen related receptor signaling pathway with the pleiotropic PPARgamma coactivator (PGC) from Tox21 10K library - cell viability counter screen (AID 1224840; active means well fitted cell-killing curve with a large enough effect in the repeat runs, not every such curve was filed as active; further: nearly all actives have a fitted effect of over 40% in size)
How it was run: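 Seeded PGC/ERR cells (2,000/well, 6 h, 37 C/5% CO2) get compound by pin tool; 17.5 h incubation at 37 C; CellTiter-Fluor added, 30 min, fluorescence measured.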

[7] = qHTS assay to identify small molecule antagonists of the estrogen related receptor signaling pathway with the pleiotropic PPARgamma coactivator (PGC) from Tox21 10K library (AID 1224841; call rule not given here; further: actives are mostly falling curves and most rising ones were filed inactive; nearly all actives have a fitted effect of over 50% in size)
How it was run: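 Test chemicals dissolved in DMSO were applied to pre-incubated (6 h) PGC/ERR cells at 2,000 cells/well for an 18 h, 37 C treatment; reporter luminescence was then read using One-Glo.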

[8] = qHTS assay to identify small molecule agonists of the hypoxia (HIF-1) signaling pathway - cell viability counter screen (AID 1224844; calls by dose curve; further: nearly all actives have a fitted effect of over 50% in size)
How it was run: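 HRE-bla ME-180; 0.5% dFBS; cpd 17 h, 37C, 5% CO2; CellTiter-Glo lum., 30 min RT, post-FRET read, same wells.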

[9] = qHTS assay to identify small molecule agonists of H2AX (AID 1224845; active means well fitted activation curve with a large enough effect in the signal ratio in the repeat runs, not every such curve was filed as active; the % refers to the signal ratio)
How it was run: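 Phospho-H2AX Ser139 measured by HTRF (ex 320 nm; em 665 and 620 nm) after 24 hr antibody incubation. Compounds, 15 concentrations, 0.76% DMSO, were applied to CHO-K1 cells for 3hr at 37C before lysis.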

[10] = qHTS assay to identify small molecule agonists of H2AX - cell viability counter screen (AID 1224847; calls by dose curve; further: top concentration of the series differs between compounds; nearly all actives have a fitted effect of over 30% in size)
How it was run: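 Read-out: CellTiter-Glo luminescence, 30 min RT. Cells: wild-type CHO-K1, 1000/well, 10% FBS, plated overnight at 37C. Treatment: 15 concentrations, 3 hr, 37C, 0.76% DMSO.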

[11] = qHTS assay to identify small molecule antagonists of the estrogen related receptor (ERR) signaling pathway from Tox21 library (AID 1224848); further: nearly all actives have a fitted effect of over 50% in size
How it was run: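 ERR cell line, 2,000 cells/well. 6 h settle, then compound (DMSO) added; 18 h at 37 C; ONE-Glo luminescence after 30 min RT.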

[12] = qHTS assay to identify small molecule agonists of the estrogen related receptor (ERR) signaling pathway from Tox21 library (AID 1224849; calls by dose curve; further: nearly all actives have a fitted effect of over 15% in size); settings: ERR reporter cell line, ONE-Glo luciferase, 18 h
How it was run: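 Tox21 compounds tested for ERR agonism in an NTP reporter cell line: 18 h treatment at 37 C, then ONE-Glo luminescence.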

[13] = qHTS RealTime-Glo MT Cell Viability Assay in HepG2 cells - 24 hour (AID 1224867); further: nearly all actives have a fitted effect of over 50% in size
How it was run: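 HepG2 suspension premixed with RealTime-Glo reagents is plated at 600 cells per well and left 5 h at 37 C/5% CO2. Compounds in DMSO then go in, and bioluminescence reflecting viable cell number is recorded over 40 h.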

[14] = qHTS RealTime-Glo MT Cell Viability Assay in HEK293 cells - 32 hour (AID 1224868)
How it was run: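 Reads taken at 0, 8, 16, 24, 32 and 40 h from the same wells. HEK293 cells (600/well) carried RealTime-Glo reagents from seeding, with compound added after a 5 h settle at 37 C.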

[15] = A CellTox Green Cytotoxicity Assay to monitor cytotoxicity in HEK293 cells - 0 hour (AID 1224869); further: nearly all actives have a fitted effect of over 50% in size
How it was run: (§1)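 Tox21 screen in HEK293: membrane-impermeant cyanine dye fluoresces on binding dead-cell DNA; compound pinned 5 h post-seeding, plates held at 37 C, signal read repeatedly through 40 h.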

[16] = qHTS RealTime-Glo MT Cell Viability Assay in HepG2 cells - 40 hour (AID 1224870); further: nearly all actives have a fitted effect of over 50% in size
How it was run: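 Real-time viability: cells seeded at 600 per well together with NanoLuc and cell-permeant prosubstrate, compounds added after 5 h incubation. Luminescence tracked at 0, 8, 16, 24, 32 and 40 h of exposure.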

[17] = qHTS assay to identify small molecule agonists of the estrogen related receptor signaling pathway with the pleiotropic PPARgamma coactivator (PGC) from Tox21 10K library (AID 1224842); further: nearly all actives have a fitted effect of over 15% in size
How it was run: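 Luminescence from One-Glo (30 min, room temperature) measured after PGC/ERR cells had 18 h at 37 C with pinned compound (23 nL in DMSO). Cells had been seeded at 2,000 per well and pre-incubated 6 h.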

[18] = target: Thyrotropin receptor (Homo sapiens) (UniProt P16473); test: qHTS assay to identify small molecule agonists of the thyroid stimulating hormone receptor (TSHR) signaling pathway (AID 1224843; calls by dose curve; further: nearly all actives have a fitted effect of over 45% in size)
Chain of Thyrotropin receptor (Homo sapiens) (P16473 whole entry, looked up): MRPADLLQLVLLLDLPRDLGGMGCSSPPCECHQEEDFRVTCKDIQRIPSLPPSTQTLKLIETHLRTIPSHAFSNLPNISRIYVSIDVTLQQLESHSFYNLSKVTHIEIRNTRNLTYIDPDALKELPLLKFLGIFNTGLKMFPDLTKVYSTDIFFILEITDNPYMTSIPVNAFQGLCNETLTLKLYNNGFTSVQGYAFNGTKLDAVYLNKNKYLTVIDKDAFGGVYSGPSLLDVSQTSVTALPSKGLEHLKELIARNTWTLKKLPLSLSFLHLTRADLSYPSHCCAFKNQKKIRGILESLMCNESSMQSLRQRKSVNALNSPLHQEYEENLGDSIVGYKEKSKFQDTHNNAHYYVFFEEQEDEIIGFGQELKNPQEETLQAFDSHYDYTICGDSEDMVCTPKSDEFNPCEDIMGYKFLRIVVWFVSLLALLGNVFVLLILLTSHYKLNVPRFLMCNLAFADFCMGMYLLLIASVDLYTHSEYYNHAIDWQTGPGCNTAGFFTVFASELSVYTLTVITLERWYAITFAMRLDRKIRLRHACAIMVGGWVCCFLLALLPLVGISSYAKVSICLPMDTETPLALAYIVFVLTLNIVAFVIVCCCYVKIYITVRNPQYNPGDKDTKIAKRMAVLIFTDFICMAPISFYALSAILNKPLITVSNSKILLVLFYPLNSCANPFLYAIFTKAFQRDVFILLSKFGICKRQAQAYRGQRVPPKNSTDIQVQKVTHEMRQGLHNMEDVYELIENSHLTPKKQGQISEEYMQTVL
How it was run: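 A cell-based cAMP HTRF format was run in TSHR-transfected HEK293 cells, 800 per well. Treatment: 30 min, room temperature. Detection: 1 h with labelled cAMP and anti-cAMP cryptate. Concentration-response over 15 points, three replicates.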

[19] = qHTS assay to identify small molecule agonists of the hypoxia (HIF-1) signaling pathway (AID 1224846; active means well fitted activation curve with a large enough effect in the signal ratio in the repeat runs, not every such curve was filed as active; the % refers to the signal ratio)
How it was run: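 Reporter induction in HRE-bla ME-180 cells is taken as agonism: cells sit 5 hrs after plating, receive compounds or DMSO only, incubate 17 hrs at 37C under 5% CO2, and are loaded with CCF4-AM for beta-lactamase FRET measurement.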

[20] = A CellTox Green Cytotoxicity Assay to monitor cytotoxicity in HEK293 cells - 40 hour (AID 1224871); further: nearly all actives have a fitted effect of over 45% in size
How it was run: as §1
On the % scale 0 is the no-effect control and ±100 the full control effect.

COc1ccc2c(c1)c(CC(=O)OC/C=C(\C)CC/C=C(\C)CCC=C(C)C)c(C)n2C(=O)c1ccc(Cl)cc1
inactive: Potency [1] | Potency [2] | Potency [3] | Potency [4] | Potency [5] | Potency [6] | Potency [7] | Potency [8] | Potency [9] | Potency [10] | Potency [11] | activity change, positive = activation ([12]; at 42.5 µM (top of the series)) -0.248% | Potency [13] | Potency [14] | Potency [15] | Potency [16]

Cc1c(F)c(N2CCNC(C)C2)cc2c1c(=O)c(C(=O)O)cn2C1CC1 (configuration not stated)
inactive: Potency [1] | Potency [2] | Potency [3] | Potency [4] | Potency [5] | Potency [6] | Potency [7] | Potency [17] | Potency [18] | Potency [8] | Potency [9] | Potency [19] | Potency [11] | activity change, positive = activation ([12]; at 42.5 µM (top of the series)) 9.53% | Potency [13] | Potency [14] | Potency [16] | Potency [20]

Cc1nc(-c2ccc(Cl)cc2)oc1COC(C)(C)C(=O)O
inactive: Potency [1] | Potency [2] | Potency [3] | Potency [4] | Potency [5] | Potency [6] | Potency [7] | Potency [17] | Potency [18] | Potency [8] | Potency [9] | Potency [19] | Potency [11] | activity change, positive = activation ([12]; at 42.5 µM (top of the series)) 0.637% | Potency [13] | Potency [14] | Potency [15] | Potency [16] | Potency [20]

CCC(COC(=O)CCS)(COC(=O)CCS)COC(=O)CCS
inactive: Potency [1] | Potency [2] | Potency [3] | Potency [4] | Potency [5] | Potency [6] | Potency [7] | Potency [17] | Potency [18] | Potency [8] | Potency [9] | Potency [19] | Potency [10] | Potency [11] | activity change, positive = activation ([12]; at 92.4 µM (top of the series)) 4.52% | Potency [13] | Potency [14] | Potency [15] | Potency [16] | Potency [20]

O=C(O)CCN(C1(C(=O)NO)CCCC1)S(=O)(=O)c1ccc(Oc2ccc(F)cc2)cc1
inactive: Potency [1] | Potency [2] | Potency [3] | Potency [4] | Potency [5] | Potency [6] | Potency [7] | Potency [17] | Potency [18] | Potency [8] | Potency [9] | Potency [19] | Potency [10] | Potency [11] | activity change, positive = activation ([12]; at 92.4 µM (top of the series)) 4.9% | Potency [13] | Potency [14] | Potency [15] | Potency [16] | Potency [20]

CCc1ccc(Br)cc1
inactive: Potency [1] | Potency [2] | Potency [3] | Potency [4] | Potency [5] | Potency [6] | Potency [7] | Potency [17] | Potency [18] | Potency [8] | Potency [9] | Potency [19] | Potency [10] | Potency [11] | activity change, positive = activation ([12]; at 92.4 µM (top of the series)) 5.1% | Potency [13] | Potency [14] | Potency [15] | Potency [16]
